Calls of active or inactive are those of the source. Calls follow the shape of the full dose curve.
molecular target: Muscarinic acetylcholine receptor M1 (Homo sapiens) (UniProt P11229); test: Cholinergic receptor muscarinic 1 (CHRM1) small molecule agonists, cell-based qHTS assay (AID 1963589); settings: CHRM1-CHO cells, agonist mode, calcium flux fluorescence; series mostly up to 76.8 µM; activation: at the top concentration; also: nearly all actives have a fitted effect of over 35% in size
Source text: National Center for Advancing Translational Sciences [NCATS]
Division of Preclinical Innovation [DPI]
U.S. Environmental Protection Agency [EPA]
National Institutes of Environmental Health Sciences [NIEHS]
National Toxicology Program [NTP]
U.S. Food and Drug Administration [FDA]
The CHRM1 is a muscarinic receptor. This receptor plays a crucial role in learning and memory processes and has long been identified as a promising therapeutic target for the improvement of cognitive decline in Alzheimer's disease (AD). The CHRM1-CHO cell line stably expressing human muscarinic acetylcholine receptor M1 (CHRM1) can be used for screening agonists and antagonists of interactions between CHRM1 and its ligands. The CHRM1-CHO Calcium Flux Assay is a homogeneous fluorescence-based assay for detecting the intracellular calcium level using FDSS kinetic plate reader system.
CHRM1-CHO cells were dispensed at 1000 cells/3uL/well in 1536-well black-clear bottom plates using a Multidrop Dispenser. After the assay plates were incubated at a 37 C/5% CO2 incubator for 18 h, 3 uL of Dye Loading Buffer was transferred to the assay plate by a Flying Reagent Dispenser. The assay plates were incubated at 37 C for 1h. For agonist mode, 23 nL of compounds dissolved in DMSO, positive controls or DMSO only was transferred to the assay plate by a pin tool. […] Each test compound was measured at 15 concentrations in three independent runs.
% is scaled to controls: 0 for no effect and ±100 for the full control effect.

Sequence of Muscarinic acetylcholine receptor M1 (Homo sapiens) (P11229 whole entry, looked up): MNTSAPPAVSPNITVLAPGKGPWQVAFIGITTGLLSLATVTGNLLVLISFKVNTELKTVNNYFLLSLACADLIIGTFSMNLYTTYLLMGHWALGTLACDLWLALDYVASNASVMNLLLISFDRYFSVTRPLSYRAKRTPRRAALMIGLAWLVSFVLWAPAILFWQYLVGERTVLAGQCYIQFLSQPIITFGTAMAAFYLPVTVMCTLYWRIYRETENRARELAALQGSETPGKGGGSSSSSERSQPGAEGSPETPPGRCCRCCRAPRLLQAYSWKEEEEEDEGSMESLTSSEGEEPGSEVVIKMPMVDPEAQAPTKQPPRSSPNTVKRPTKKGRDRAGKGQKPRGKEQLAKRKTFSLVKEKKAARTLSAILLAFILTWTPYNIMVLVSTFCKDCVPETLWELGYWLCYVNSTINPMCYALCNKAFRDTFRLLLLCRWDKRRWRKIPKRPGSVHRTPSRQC

Row | SMILES | activation
1 | COc1cc(Cl)c(OC)cc1Cl | -1.03% (inactive)
2 | CN1CCc2cc(Cl)c(O)cc2[C@H]2c3ccccc3CC[C@@H]21 | 5.04% [at 35.3 µM] (inactive)
3 | COc1cc(CC(C)N)cc2c1OCO2 (stereo not given) | -0.187% (inactive)
4 | CNC(=O)Oc1ccc(N(C)C)c(C)c1 | -2.19% (inactive)
5 | CC(C)=CCOc1c2occc2cc2ccc(=O)oc12 | -0.21% [at 35.3 µM] (inactive)
6 | N#Cc1cc(I)c(O)c(I)c1 | 1.96% (inactive)
7 | CCCN(CCC)CCc1c[nH]c2ccccc12 | -0.005% (inactive)
8 | CCCCc1ccccc1 | 0.202% (inactive)
9 | CN1C(=O)C(O)N=C(c2ccccc2)c2cc(Cl)ccc21 (stereo not given) | 0.353% (inactive)
10 | CC(C)[C@H](C(=O)OC(C#N)c1cccc(Oc2ccccc2)c1)c1ccc(OC(F)F)cc1 (stereo not given in full) | 1.52% (inactive)
11 | C/C=C/C=O | -0.254% (inactive)
12 | IC(I)=C(I)I | 3.73% (inactive)
13 | COc1cc(C[C@@H](C)N)c(OC)cc1Br | 9.13% (inactive)
14 | O=NN1CCN(N=O)CC1 | -0.0793% (inactive)
15 | CCOP(=S)(OCC)Oc1nc(Cl)n(C(C)C)n1 | -0.867% (inactive)
16 | CCC1(CC)C(=O)N=C(O)NC1=O | -0.0039% (inactive)
17 | CC(C)C1CCC(Cc2ccc(Cl)cc2)C1(O)Cn1cncn1 (stereo not given) | 5.2% (inactive)
18 | Clc1ccc(Oc2ccccc2)cc1 | 0.841% (inactive)
19 | CCOP(=O)(N=C1SCCS1)OCC | -0.143% (inactive)
20 | CC(C)N(CCC(C(N)=O)(c1ccccc1)c1ccccn1)C(C)C (stereo not given) | -0.335% [at 35.3 µM] (inactive)

Row | SMILES | activation
21 | CC(O)C#N (stereo not given) | 0.31% (inactive)
22 | Clc1ccc(-c2ccc(Cl)c(Cl)c2Cl)c(Cl)c1Cl | 7.49% (inactive)
23 | COC(=O)c1ccccc1S(=O)(=O)NC(=O)N(C)c1nc(C)nc(OC)n1 | 0.0102% (inactive)
24 | CCOC(C(=O)OCCN(C)C)(c1ccccc1)c1ccccc1 | -0.507% [at 35.3 µM] (inactive)
25 | Clc1ccc(CCC(Cn2ccnc2)Sc2c(Cl)cccc2Cl)cc1 (stereo not given) | -0.621% [at 35.3 µM] (inactive)
26 | CCN1CCCC1CNC(=O)C(O)(c1ccccc1)c1ccccc1 (stereo not given) | 0.18% [at 35.3 µM] (inactive)
27 | CCCCCl | 0.0222% (inactive)
28 | CC(C)C(=O)Cl | 0.108% (inactive)
29 | COC1=CC(=O)O[C@@H](CCc2ccccc2)C1 | -1.12% (inactive)
30 | COc1cccc(C(=O)NN(C(=O)c2cc(C)cc(C)c2)C(C)(C)C)c1C | -0.596% (inactive)
31 | CCCCN(N=O)C(=N)N[N+](=O)[O-] | -0.133% (inactive)
32 | Cc1ccccc1C(=O)Nc1cccc(OC(C)C)c1 | -0.731% (inactive)
33 | Clc1ccc2ccccc2c1 | 0.0818% (inactive)
34 | CC(C)(N)Cc1ccc(Cl)cc1 | 1.19% [at 35.3 µM] (inactive)
35 | Cc1cc(C(F)(C(F)(F)F)C(F)(F)F)ccc1NC(=O)c1cccc(I)c1C(=O)NC(C)(C)CS(C)(=O)=O | -0.82% [at 35.3 µM] (inactive)
36 | CCC(C)Nc1c([N+](=O)[O-])cc(C(C)(C)C)cc1[N+](=O)[O-] (stereo not given) | -0.931% (inactive)
37 | O=C(O)C(Br)(Br)Br | 0.702% (inactive)
38 | ClC(Cl)C(Cl)Cl | -0.91% (inactive)
39 | CCCN(CC)CC1COC2(CCC(C(C)(C)C)CC2)O1 (stereo not given) | -0.925% (inactive)
40 | C=CCC1=C(C)C(OC(=O)C2C(C=C(C)C)C2(C)C)CC1=O (stereo not given) | 2.16% (inactive)

— PubChem BioAssay (Tox21)
